Outcome and AC50 data for 20 molecules are collected here from PubChem BioAssay (EPA / NIEHS).

Common to all, as to conditions: primary human HUVEC with PBMC; actives raise or lower the signal
Read-out in assay [1]: Monocyte Chemoattractant Protein-1 (MCP1), CCL2 (gene 6347)
Description: BSK_LPS_MCP1: BioMAP Diversity Plus: LPS Assay for Monocyte Chemoattractant Protein-1 (MCP1) Biomarker Activity (AID 2283081).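 On AC50: co-culture stimulated with LPS; secreted MCP-1 protein quantified by ELISA in culture supernatant.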 In outline: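 Secreted MCP-1 read by ELISA at 24 h post-dosing in an LPS-activated co-culture of endothelial cells with peripheral blood mononuclear cells. Fits run in both directions, DMSO as baseline; parallel SRB staining tracks overt cytotoxicity.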

Assay [2] can be described thus: BSK_LPS_PGE2: BioMAP Diversity Plus: LPS Assay for Prostaglandin E2 (PGE2) Biomarker Activity (AID 2283082).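 On AC50: secreted prostaglandin E2 measured by ELISA in LPS-stimulated co-culture.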 The essentials: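 Primary human endothelial cells and blood mononuclear cells, co-cultured with LPS, receive test chemical; PGE2 ELISA follows at 24 h, with SRB-stained parallel cultures flagging cytotoxicity.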
Read-out in assay [3]: Macrophage colony-stimulating factor (MCSF), CSF1 (gene 1435)
In words: BSK_LPS_MCSF: BioMAP Diversity Plus: LPS Assay for Macrophage colony-stimulating factor (MCSF) Biomarker Activity (AID 2283083). In outline:
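Bidirectional fitting against DMSO was applied to M-CSF levels read by ELISA at 24 h post-dose. The system pairs human umbilical vein endothelium with peripheral blood mononuclear cells; parallel SRB staining tracked cytotoxicity.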

Read-out in assay [4]: Tissue Factor, F3 (gene 2152)
Description: BSK_LPS_TissueFactor: BioMAP Diversity Plus: LPS Assay for Tissue Factor Biomarker Activity (AID 2283084). The essentials:
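Compound was added to an endothelial cell/PBMC co-culture, and after 24 h tissue factor (CD142) was read by ELISA. Gain or loss of signal was fitted against a DMSO baseline, and parallel SRB staining (560 nm) tracked overt cytotoxicity.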

Read-out in assay [5]: Tumor necrosis factor (Homo sapiens) (UniProt P01375)
In words: BSK_LPS_TNFa: BioMAP Diversity Plus: LPS Assay for Tumour Necrosis Factor alpha (TNFa) Biomarker Activity (AID 2283085).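 On AC50: TNFa protein level quantified by ELISA in the co-culture.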 In outline: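 ELISA-based TNFa endpoint in a human endothelial–PBMC co-culture sampled 24 h post-exposure. Curves were fitted in both directions using DMSO as baseline of activity.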

Read-out in assay [6]: Vascular cell adhesion molecule 1 (VCAM1), VCAM1 (gene 7412)
Description: BSK_LPS_VCAM1: BioMAP Diversity Plus: LPS Assay for Vascular cell adhesion molecule 1 (VCAM1) Biomarker Activity (AID 2283086). In outline: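 Measured by ELISA: VCAM-1 in LPS-activated HUVEC/PBMC co-cultures 24 h after treatment. Values reflect bidirectional fitting with DMSO as baseline.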

Read-out in assay [7]: CD38, CD38 (gene 952)
In words: BSK_SAg_CD38: BioMAP Diversity Plus: SAg Assay for CD38 Biomarker Activity (AID 2283087). In outline:
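Measures CD38 on a human endothelial/PBMC co-culture driven by SEB and TSST-1, 24 h after compound exposure, using ELISA with fluorescence detection; DMSO defines baseline for bidirectional curve fitting.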

Read-out in assay [8]: CD40, CD40 (gene 958)
In words: BSK_SAg_CD40: BioMAP Diversity Plus: SAg Assay for CD40 Biomarker Activity (AID 2283088). In outline:
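CD40 is measured by fluorescence ELISA in an endothelial/PBMC primary human co-culture at 24 h post-dose. Fitting is bidirectional, DMSO baseline. Parallel SRB staining (560 nm) flags cytotoxicity.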

Read-out in assay [9]: CD69, CD69 (gene 969)
Description: BSK_SAg_CD69: BioMAP Diversity Plus: SAg Assay for CD69 Biomarker Activity (AID 2283089).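 On AC50: cell surface CD69 protein quantified by ELISA with fluorescence detection.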 In outline:
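Endothelial/PBMC co-culture; chemical added; 24 h incubation; CD69 ELISA with fluorescence detection; bidirectional fit vs DMSO.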

Read-out in assay [10]: Monocyte Chemoattractant Protein-1 (MCP1), CCL2 (gene 6347)
Description: BSK_SAg_MCP1: BioMAP Diversity Plus: SAg Assay for Monocyte Chemoattractant Protein-1 (MCP1) Biomarker Activity (AID 2283090). The essentials:
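Values derive from bidirectional fitting of ELISA-measured MCP1 against DMSO controls. Readings were taken 24 h after dosing human vascular endothelial cells co-cultured with peripheral blood mononuclear cells under superantigen stimulation.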

Each structure is given as a SMILES string. Active and inactive are the calls of the source. How the source made its calls: active means hit-call score of the fitted dose curve at least 0.9, where 1 is the maximum; inactive means score below 0.9.

Chain of Tumor necrosis factor (Homo sapiens) (P01375 whole entry, looked up): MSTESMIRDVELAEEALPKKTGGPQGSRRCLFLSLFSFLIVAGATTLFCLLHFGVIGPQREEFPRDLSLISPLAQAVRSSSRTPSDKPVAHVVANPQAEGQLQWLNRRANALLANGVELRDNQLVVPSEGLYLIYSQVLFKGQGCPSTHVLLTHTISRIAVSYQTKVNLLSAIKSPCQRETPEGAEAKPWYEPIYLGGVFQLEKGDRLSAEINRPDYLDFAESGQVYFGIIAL

With `CNC(=O)[C@H]1O[C@@H](n2cnc3c(NCc4cc(Cl)ccc4OCc4cc(C)no4)ncnc32)[C@H](O)[C@@H]1N`, the outcome in [1], in [2], in [3], in assay [4], in assay [5] and in [6] was inactive. For the same molecule, the result in [7], in [8], in [9] and in assay [10] was inactive.

Take `OC[C@@H](O)[C@@H](O)[C@H](O)[C@H](O)CO`: the outcome in assay [1], in [2], in [3], in assay [4], in assay [5] and in assay [6] was inactive. For the same molecule, the outcome in [7], in assay [8], in assay [9] and in [10] was inactive.

Regarding `Cc1ccc(C)c(C)c1`, the outcome in assay [1], in assay [2], in assay [3], in assay [4], in [5] and in assay [6] was inactive. In addition, the result in assay [7], in [8], in [9] and in [10] was inactive.

For `CC(=O)C(C)=CC1C(C)=CCCC1(C)C` (stereo not drawn), the outcome in assay [1], in assay [2], in [3], in assay [4], in [5] and in assay [6] was inactive. In addition, the result in [7], in assay [8], in [9] and in assay [10] was inactive.

For orientation: AC50 means the concentration at which the activity in the assay is half-maximal. On to `O=C(O)Cc1ccccc1Nc1c(Cl)cccc1Cl`, for which the result in assay [1], in assay [4], in assay [6], in [7], in assay [8] and in assay [9] was inactive. The result in [10] was inactive. For the same molecule, the AC50 in assay [2] is 0.291 µM (active); in [3] it was 16.6 µM (active); in [5] it was 20 µM (active).

With `CN[C@H]1CC[C@@H](c2ccc(Cl)c(Cl)c2)c2ccc(S(N)(=O)=O)cc21`, the AC50 in assay [1] was 18.7 µM (active); in [3] it was 30.1 µM (active); in [4] it was 32.2 µM (active); in assay [5] it was 23.3 µM (active); in assay [6], 20 µM (active); in [7] it was 27.7 µM (active). Further, the half-maximal activity concentration (AC50) is 29.3 µM (active) in [8], 26.1 µM (active) in assay [9] and 25.2 µM (active) in assay [10]. The outcome in assay [2] was inactive.

As for `Cc1cc(NC(=O)C(=O)O)cc(C)c1Oc1ccc(O)c2c1CCC2`, the result in assay [1], in assay [2], in assay [3], in assay [4], in [6] and in assay [7] was inactive. Besides, the outcome in assay [8], in assay [9] and in assay [10] was inactive. In addition, the AC50 in assay [5] is 0.844 µM (active).

Consider `C[Si]1(C)O[Si](C)(C)O[Si](C)(C)O[Si](C)(C)O1`, for which the outcome in assay [1], in assay [2], in assay [3], in assay [4], in assay [5] and in [6] was inactive. In addition, the outcome in assay [7], in assay [8], in assay [9] and in assay [10] was inactive.

For `CCCCN(CCCC)CCCC`, the outcome in assay [1], in assay [2], in [3], in assay [4], in assay [5] and in assay [6] was inactive. The result in assay [7], in assay [8], in assay [9] and in assay [10] was inactive.

Take `COc1cc(S(=O)(=O)O)c(C)cc1N=Nc1c(O)ccc2cc(S(=O)(=O)O)ccc12`: the outcome in [1], in assay [2], in [3], in assay [4], in assay [5] and in assay [6] was inactive. The result in [7], in assay [8], in [9] and in [10] was inactive.

On to `Cc1ccc(C(C)C)c(O)c1`, for which the outcome in [1], in assay [3], in [4], in [5], in assay [6] and in assay [7] was inactive. In addition, the outcome in [8], in assay [9] and in assay [10] was inactive. In addition, in assay [2], the AC50 was 8.88 µM (active).

With `O=[N+]([O-])C(CO)(CO)CO`, the outcome in assay [1], in [2], in [3], in assay [4], in assay [5] and in assay [6] was inactive. Also, the outcome in [7], in [8], in assay [9] and in assay [10] was inactive.

With `Cc1ccccc1Cl`, the result in assay [1], in [2], in assay [3], in assay [4], in assay [5] and in [6] was inactive. Further, the outcome in [7], in assay [8], in assay [9] and in assay [10] was inactive.

For the molecule `CC=Cc1ccc(O)c(OC)c1`, the outcome in assay [1], in [3], in [5], in assay [6], in assay [7] and in assay [8] was inactive. The result in assay [9] and in assay [10] was inactive. The AC50 in [2] was 6.95 µM (active); in assay [4] it was 2.82 µM (active).

On to `COc1ccc2c(c1)c(CC(=O)O)c(C)n2C(=O)c1ccc(Cl)cc1`, for which the result in [1], in assay [3], in assay [4], in assay [5], in assay [6] and in assay [7] was inactive. Moreover, the outcome in assay [9] and in assay [10] was inactive. Moreover, the concentration at half-maximal activity (AC50) in [2] was 0.148 µM (active).

With `CN1CCCC1=O`, the outcome in assay [1], in assay [2], in [3], in assay [4], in [5] and in assay [6] was inactive. Besides, the result in assay [7], in assay [9] and in assay [10] was inactive.

With `O=C(N[C@@H](Cc1ccccc1)[C@@H](O)C(=O)N1C[C@@H](O)[C@@H](O)C1)c1cc2cc(Cl)ccc2[nH]1`, the result in assay [1], in assay [2], in assay [3], in assay [4], in [5] and in assay [6] was inactive. Also, the outcome in assay [7], in assay [8], in assay [9] and in assay [10] was inactive.

For the molecule `CCCCCCCCCCCCCCCC`, the result in [1], in [2], in assay [3], in [4], in [5] and in assay [6] was inactive. Also, the outcome in assay [7], in assay [8], in [9] and in assay [10] was inactive.

As to `CCOc1ccc2c(c1)C(C)=CC(C)(C)N2`, the outcome in [1], in assay [3], in assay [4], in assay [6], in assay [7] and in [8] was inactive. Besides, the result in assay [9] and in assay [10] was inactive. Moreover, the AC50 was 4.6 µM (active) in [2] and 3.97 µM (active) in [5].

For `COCCOC[C@H](CC1(C(=O)NC2CCC(C(=O)O)CC2)CCCC1)C(=O)Oc1ccc2c(c1)CCC2` (stereo partly drawn), the result in [1], in [2], in [3], in assay [4], in assay [5] and in assay [6] was inactive. The outcome in assay [7], in assay [8], in assay [9] and in assay [10] was inactive.
